# Data: PubChem BioAssay AID1159580 (chemical genetic matrix, 2015)
# Values joined by “and” are separate entries in the source; they are usually repeats but may differ in a detail not shown here. Identical values can stand only once. In all, about 5,500 compounds went through this assay and about 2,000 (36%) were called active. About 18% were inconclusive and are not listed. This is one part of the list. A number with no mark means an inactive call. Rule as the data show it: active = normalized growth mostly below about 0.91 (no sharp cut-off); inconclusive = no clear call, values can overlap the other calls; inactive = mostly above about 0.92.
# Assay: chemical genetic growth profiling, strain panel (AID 1159580);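 also: tested at 20 µM; growth read once vehicle control cultures reached saturation at 30 °C; 1 = growth at the plate median or of vehicle wells; lower values mean less growth of the strain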
# Conditions: S. cerevisiae deletion strains, growth OD
smiles,measurement,setting,value
COC(=O)NC(=S)Nc1ccccc1NC(=S)NC(=O)OC,normalized growth,"locus YAL013W, strain DEP1, active compounds read low",1
same,normalized growth,"locus YAL021C, strain ccr4, active compounds read low",0.92
same,normalized growth,"locus YAL026C, strain drs2, active compounds read low",0.975
same,normalized growth,"locus YAL030W, strain snc1, active compounds read low",0.986
same,normalized growth,"locus YBL061C, strain skt5, active compounds read low",0.99
same,normalized growth,"locus YBR009C, strain hhf1, active compounds read low",0.973
same,normalized growth,"locus YBR021W, strain FUR4, active compounds read low",1.02
same,normalized growth,"locus YBR023C, strain chs3, active compounds read low",0.966
same,normalized growth,"locus YBR171W, strain sec66, active compounds read low",0.974
same,normalized growth,"locus YBR229C, strain ROT2, active compounds read low",1
same,normalized growth,"locus YBR231C, strain swc5, active compounds read low",1
same,normalized growth,"locus YBR279W, strain paf1, active compounds read low",0.983
same,normalized growth,"locus YCL011C, strain gbp2, active compounds read low",0.978
same,normalized growth,"locus YCL016C, strain dcc1, active compounds read low",0.974
same,normalized growth,"locus YCL029C, strain bik1, active compounds read low",1.03
same,normalized growth,"locus YCL069W, strain vba3, active compounds read low",0.978
same,normalized growth,"locus YCR088W, strain abp1, active compounds read low",0.975
same,normalized growth,"locus YDL005C, strain med2, active compounds read low",0.963
same,normalized growth,"locus YDL035C, strain GPR1, active compounds read low",0.992
same,normalized growth,"locus YDL040C, strain nat1, active compounds read low",0.973
same,normalized growth,"locus YDL074C, strain BRE1, active compounds read low",1.03
same,normalized growth,"locus YDL101C, strain DUN1, active compounds read low",1.02
same,normalized growth,"locus YDL134C, strain PPH21, active compounds read low",1
same,normalized growth,"locus YDL185W, strain tfp1, active compounds read low",1
same,normalized growth,"locus YDL192W, strain arf1, active compounds read low",1.01
same,normalized growth,"locus YDR001C, strain nth1, active compounds read low",0.976
same,normalized growth,"locus YDR069C, strain doa4, active compounds read low",0.909
same,normalized growth,"locus YDR101C, strain arx1, active compounds read low",1.01
same,normalized growth,"locus YDR137W, strain rgp1, active compounds read low",0.945
same,normalized growth,"locus YDR150W, strain NUM1, active compounds read low",0.996
same,normalized growth,"locus YDR159W, strain sac3, active compounds read low",0.969
same,normalized growth,"locus YDR162C, strain NBP2, active compounds read low",1.01
same,normalized growth,"locus YDR195W, strain ref2",1.04
same,normalized growth,"locus YDR297W, strain sur2, active compounds read low",0.984
same,normalized growth,"locus YDR318W, strain mcm21, active compounds read low",1.02
same,normalized growth,"locus YDR334W, strain swr1, active compounds read low",0.972
same,normalized growth,"locus YDR335W, strain msn5, active compounds read low",0.97
same,normalized growth,"locus YDR388W, active compounds read low",1.02
same,normalized growth,"locus YDR392W, strain spt3, active compounds read low",0.724 (active)
same,normalized growth,"locus YDR502C, strain sam2, active compounds read low",0.993
same,normalized growth,"locus YEL003W, strain gim4, active compounds read low",0.959
same,normalized growth,"locus YEL037C, strain rad23, active compounds read low",0.973
same,normalized growth,"locus YEL061C, strain CIN8 (second series), active compounds read low",0.979
same,normalized growth,"locus YEL061C, strain CIN8, active compounds read low",0.996
same,normalized growth,"locus YER015W, strain faa2, active compounds read low",0.981
same,normalized growth,"locus YER016W, strain bim1, active compounds read low",0.963
same,normalized growth,"locus YER110C, active compounds read low",1.02
same,normalized growth,"locus YER111C, strain swi4, active compounds read low",0.958
same,normalized growth,"locus YER155C, strain BEM2 (second series), active compounds read low",0.753 (active)
same,normalized growth,"locus YER155C, strain BEM2, active compounds read low",1.01
same,normalized growth,"locus YER167W, strain BCK2, active compounds read low",0.977
same,normalized growth,"locus YFR010W, strain ubp6, active compounds read low",0.984
same,normalized growth,"locus YGL078C, strain dbp3, active compounds read low",0.982
same,normalized growth,"locus YGL086W, strain mad1, active compounds read low",0.997
same,normalized growth,"locus YGL167C, strain pmr1, active compounds read low",0.976
same,normalized growth,"locus YGL173C, strain kem1, active compounds read low",0.985
same,normalized growth,"locus YGL227W, strain vid30, active compounds read low",0.977
same,normalized growth,"locus YGL240W, strain doc1, active compounds read low",0.972
same,normalized growth,"locus YGL248W, strain PDE1, active compounds read low",1.01
same,normalized growth,"locus YGL253W, strain hxk2, active compounds read low",1
same,normalized growth,"locus YGR078C, strain PAC10, active compounds read low",0.996
same,normalized growth,"locus YGR135W, strain pre9, active compounds read low",1
same,normalized growth,"locus YGR229C, strain SMI1, active compounds read low",0.986
same,normalized growth,"locus YGR252W, strain gcn5, active compounds read low",0.981
same,normalized growth,"locus YHR013C, strain ard1, active compounds read low",0.886
same,normalized growth,"locus YHR027C, strain rpn1, active compounds read low",0.985
same,normalized growth,"locus YHR030C, strain SLT2, active compounds read low",0.997 and 0.983
same,normalized growth,"locus YHR079C, strain IRE1 (second series), active compounds read low",1.02
same,normalized growth,"locus YHR079C, strain IRE1, active compounds read low",0.938
same,normalized growth,"locus YHR094C, strain hxt1, active compounds read low",1.01
same,normalized growth,"locus YHR129C, strain ARP1, active compounds read low",1.01
same,normalized growth,"locus YHR142W, strain chs7, active compounds read low",0.943
same,normalized growth,"locus YHR200W, strain rpn10, active compounds read low",1.01
same,normalized growth,"locus YIL066C, strain RNR3, active compounds read low",1.01
same,normalized growth,"locus YIL073C, strain SPO22, active compounds read low",0.999
same,normalized growth,"locus YIL125W, strain kgd1, active compounds read low",0.998
same,normalized growth,"locus YIR030C, strain dcg1, active compounds read low",1.02
same,normalized growth,"locus YJL092W, strain hpr5, active compounds read low",0.977
same,normalized growth,"locus YJL095W, strain BCK1 (second series), active compounds read low",0.978
same,normalized growth,"locus YJL095W, strain BCK1, active compounds read low",1.04 and 0.967
same,normalized growth,"locus YJL115W, strain asf1, active compounds read low",0.966
same,normalized growth,"locus YJL129C, strain trk1, active compounds read low",0.939
same,normalized growth,"locus YJL134W, strain LCB3, active compounds read low",1
same,normalized growth,"locus YJL154C, strain vps35, active compounds read low",0.963
same,normalized growth,"locus YJL164C, strain tpk1, active compounds read low",0.965
same,normalized growth,"locus YJL166W, strain qcr8, active compounds read low",0.979
same,normalized growth,"locus YJL168C, strain set2, active compounds read low",1.02
same,normalized growth,"locus YJL187C, strain SWE1 (second series), active compounds read low",1.04
same,normalized growth,"locus YJL187C, strain SWE1, active compounds read low",0.986
same,normalized growth,"locus YJR043C, strain POL32, active compounds read low",1.04
same,normalized growth,"locus YJR066W, strain TOR1, active compounds read low",0.87
